The whole screen tested about 1,400 compounds, of which fewer than 10 were called active. Roughly 8% stayed inconclusive and do not appear here. A selection follows. Unmarked numbers belong to inactive results. The call rests on the fitted dose curve; in most records, active means well fitted curve in the direction sought with a large enough effect; inconclusive means small, poorly fitted or top-dose-only effect, or another doubt; inactive means no such curve, though single readings can be large or run the other way.
Biological target: Transient receptor potential cation channel subfamily V member 1 (Homo sapiens) (UniProt Q8NER1)
Test: qHTS Assay for Compounds that Act as Potentiators of the Vanilloid Receptor 1: Hit Validation; further: % of control where 0% means no effect
Conditions: TRPV1-expressing cells, Fluo-8 calcium influx, capsaicin EC20; series mostly up to 42.1 µM; activity change, positive = potentiation: at the top concentration
From the text: The transient receptor potential ion channel, family V, number 1, (TRPV1) is one of the most important molecular transducers of painful stimuli and a potential target for analgesic drug development. Although recent clinical trials with orthosteric antagonists have not produced a successful drug because of a hyperthermia side effect and their tendency to block thermal noxious pain, this ion channel is undeniably well placed in the pain pathway, and the idea of blocking pain signals before they enter the CNS is an excellent concept and of proven efficacy when TRPV1 agonists are used. We propose a new approach involving allosteric modulation to impose an activity-dependent constraint within the context of inflammation and tissue damage that would alter the responsiveness of the channel in a way that an orthosteric vanilloid antagonist cannot achieve. We believe that the allosteric modulator approach has not been explored for this target. The main goal of this proposal is to identify additional, new, potent allosteric modulators of TRPV1 that can be used to investigate TRPV1 function. Our recent report provides evidence of proof of concept, but the compounds are just at the edge of utility in terms of potency. […] The question of whether they can be used as analgesic agents is complex, but if suitable compounds are identified then testing for analgesic properties will be conducted. Compounds identified as agonists were re-tested in the primary screen for hit validation. NIH Chemical Genomics Center [NCGC] NIH Molecular Libraries Probe Centers Network [MLPCN] MLPCN Grant: MH089480 Assay Submitter (PI): Michael Iadarola, National Institute of Dental and Cranofacial Research
Upon TRPV1 activation in TRPV1 cells, the channel opens and extracellular cations flow through the channel into the cytosol. A calcium binding dye (Fluo-8) becomes fluorescent when bound to calcium. This dye is pre-loaded into cells and is used as a marker for calcium influx. The amount of accumulated calcium is precisely quantified using the FDSS kinetic reader and the calcium dye. For the HTS assay, freshly prepared cells are plated at a density of 2000/well in 3 ul medium in 1536-well plates and cultured overnight at 35.5C. Cells will be loaded with 1 ul of the homogeneous calcium dye (ABD Bioquest) at room temperature for 40 to 90 minutes. Plates will be loaded into the FDSS kinetic reader and a 1 sec / cycle for 10 second baseline signal will be measured. Compound library will then be added with a pintool at 23 nl and measured kinetically for 3 minutes. This portion of the read is considered the agonist portion of the screen. Following the 3 minutes of incubation, an on board pipettor will deliver 1 ul of capsaicin for a final concentration equal to the EC20. Signal will be measured kinetically for an additional 2 minutes. This portion of the read is considered the allosteric enhancer portion of the screen. The FDSS reader has a standard filter set capable of measuring calcium bound Fluo-8 (ex=480 and em=520 nm).

Chain of Transient receptor potential cation channel subfamily V member 1 (Homo sapiens) (Q8NER1 whole entry, looked up): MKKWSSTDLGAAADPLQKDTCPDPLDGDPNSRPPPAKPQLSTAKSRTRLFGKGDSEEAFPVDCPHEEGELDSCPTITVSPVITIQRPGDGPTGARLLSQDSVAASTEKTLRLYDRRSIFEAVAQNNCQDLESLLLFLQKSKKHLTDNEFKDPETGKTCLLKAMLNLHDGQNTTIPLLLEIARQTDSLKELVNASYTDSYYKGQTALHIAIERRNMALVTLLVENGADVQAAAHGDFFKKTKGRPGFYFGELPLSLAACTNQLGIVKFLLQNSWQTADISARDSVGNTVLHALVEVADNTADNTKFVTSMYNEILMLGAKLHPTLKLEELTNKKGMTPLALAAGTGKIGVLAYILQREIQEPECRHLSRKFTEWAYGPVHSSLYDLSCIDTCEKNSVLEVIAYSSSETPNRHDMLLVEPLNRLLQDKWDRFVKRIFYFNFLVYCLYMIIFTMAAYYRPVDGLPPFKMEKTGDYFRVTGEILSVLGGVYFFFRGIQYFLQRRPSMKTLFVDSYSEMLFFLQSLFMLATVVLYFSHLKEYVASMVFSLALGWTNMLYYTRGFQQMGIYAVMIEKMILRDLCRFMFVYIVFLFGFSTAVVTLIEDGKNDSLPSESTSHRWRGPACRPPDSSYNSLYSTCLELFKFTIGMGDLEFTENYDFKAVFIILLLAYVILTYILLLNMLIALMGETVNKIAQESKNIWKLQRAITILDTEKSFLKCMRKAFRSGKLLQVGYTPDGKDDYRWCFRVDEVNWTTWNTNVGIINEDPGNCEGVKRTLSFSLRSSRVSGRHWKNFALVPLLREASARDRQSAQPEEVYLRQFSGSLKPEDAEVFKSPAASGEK

Going from `CC(Oc1cccc(Cl)c1)C(=O)Nc1nc(-c2ccccn2)cs1` (centres undefined) to `CC(C)=NOCC(=O)Nn1c(COc2ccccc2)nc2ccccc2c1=O`, the “activity change, positive = potentiation” value rises from -5.61% to 4.02%.

Compared with `Cc1cc(C)c(C(=O)N2CCCC(Nc3ccc(C)c(C)c3)C2)o1` (centres undefined), `Cc1ccc(NC(=O)CN(C)C(C)C(=O)Nc2ccc(S(=O)(=O)N3CCCC3)cc2)cc1` (centres undefined) is higher in “activity change, positive = potentiation” value: -38.2% for the first, -4.26% for the second.

Going from `Cc1[nH]c2ccccc2c1-c1nc2ccccc2[nH]1` to `CC(=O)Oc1ccc(/C=C/c2nc3ccccc3c(=O)o2)cc1`, the “activity change, positive = potentiation” value rises from -11.8% to -8.54%.

First: CSc1ncccc1C(=O)OCc1ccc(Br)cc1
Second: O=C(NCc1cccnc1)c1ccc(-c2ccc(Cl)cc2)o1
The “activity change, positive = potentiation” value of the first is higher: -6.08% for the first, -37.5% for the second.

First: COc1ccc(-c2nn(-c3ccccc3)cc2C(=O)NC(=S)Nc2cc(Cl)ccc2Cl)cc1
Second: O=C(NCc1ccncc1)c1ccc(Oc2ccccc2)cc1
The “activity change, positive = potentiation” value of the first is higher: -10.8% for the first, -35.7% for the second.

Going from `CCOCCCn1c(=S)[nH]c2cc(C(=O)N3CCC(C(N)=O)(N4CCCCC4)CC3)ccc2c1=O` to `O=C(CCCCn1c(=O)c2ccccc2n(CC(=O)NC2CCCC2)c1=O)NCc1ccco1`, the “activity change, positive = potentiation” value rises from -7.29% to -5.96%.

Going from `CCOc1c(Nc2ccc(C(C)C)cc2)c(=O)c1=O` to `O=C(Nc1ccc(F)cc1)c1ccc2ncsc2c1`, the “activity change, positive = potentiation” value falls from -36.4% to -36.9%.

Compared with `O=C(Cc1cccs1)Nc1cccc(-c2nnc(-c3ccco3)o2)c1`, `CC(=O)c1cccc(NC(=O)/C(=C\c2cccnc2)NC(=O)c2ccc(C)cc2)c1` is higher in “activity change, positive = potentiation” value: -4.78% for the first, 3.38% for the second.

Going from `CC(C)C[C@H](NC(=O)c1[nH]cnc1C(=O)N[C@@H](Cc1ccccc1)C(=O)OC(C)(C)C)C(=O)OC(C)(C)C` to `CC(C)(C)C(=O)CSc1ncnc2c1cnn2Cc1ccccc1`, the “activity change, positive = potentiation” value falls from -33.7% to -37.9%.

First: CCC(CO)NCc1ccc(OCC(O)c2ccccc2)c(OC)c1 (centres undefined)
Second: CCOc1ccc(OCCC(=O)N(CC(=O)Nc2ccccc2C(F)(F)F)Cc2ccco2)cc1
The “activity change, positive = potentiation” value of the first is higher: -0.957% for the first, -7.83% for the second.

Compared with `COc1c(O)ccc(/C=N\NC(=O)c2ccc3c(c2)OCO3)c1[N+](=O)[O-]`, `COCCn1cnnc1SCC(=O)Nc1cc(OC)c([N+](=O)[O-])cc1C` is lower in “activity change, positive = potentiation” value: -5.8% for the first, -6.14% for the second.

Compared with `C=C(C)c1cccc(C(C)(C)NC(=O)Nc2cccnc2)c1`, `CN(C)/C=C/C(=O)c1nnn(C2CCCCC2)c1NC1CCCCC1` is higher in “activity change, positive = potentiation” value: -37.9% for the first, -35.6% for the second.

From PubChem BioAssay AID623959 (National Center for Advancing Translational Sciences (NCATS), 2012)
